Percent Effect data for eleven molecules are collected here from ChEMBL document CHEMBL3988442, “University of Dundee, Small-Polar-MMV Screening Library” (2021).

For some of these results: Potency and affinity values are given separately.

Set-up in all cases: scale not given: direction of the effect not stated beside the values
Experiment [1] deals with Protein translocase subunit SecA (Escherichia coli (strain K12)) (UniProt P10408). Put plainly: Assay to Identify E. coli SecA ATPase Inhibitors. The class given is functional. The note with it: 30 µM.
In experiment [2] the target is T1, Ubiquitin-activating enzyme e1, putative (Leishmania donovani (strain BPK282A1)) (UniProt E9BSI1).
T1 sequence (whole entry): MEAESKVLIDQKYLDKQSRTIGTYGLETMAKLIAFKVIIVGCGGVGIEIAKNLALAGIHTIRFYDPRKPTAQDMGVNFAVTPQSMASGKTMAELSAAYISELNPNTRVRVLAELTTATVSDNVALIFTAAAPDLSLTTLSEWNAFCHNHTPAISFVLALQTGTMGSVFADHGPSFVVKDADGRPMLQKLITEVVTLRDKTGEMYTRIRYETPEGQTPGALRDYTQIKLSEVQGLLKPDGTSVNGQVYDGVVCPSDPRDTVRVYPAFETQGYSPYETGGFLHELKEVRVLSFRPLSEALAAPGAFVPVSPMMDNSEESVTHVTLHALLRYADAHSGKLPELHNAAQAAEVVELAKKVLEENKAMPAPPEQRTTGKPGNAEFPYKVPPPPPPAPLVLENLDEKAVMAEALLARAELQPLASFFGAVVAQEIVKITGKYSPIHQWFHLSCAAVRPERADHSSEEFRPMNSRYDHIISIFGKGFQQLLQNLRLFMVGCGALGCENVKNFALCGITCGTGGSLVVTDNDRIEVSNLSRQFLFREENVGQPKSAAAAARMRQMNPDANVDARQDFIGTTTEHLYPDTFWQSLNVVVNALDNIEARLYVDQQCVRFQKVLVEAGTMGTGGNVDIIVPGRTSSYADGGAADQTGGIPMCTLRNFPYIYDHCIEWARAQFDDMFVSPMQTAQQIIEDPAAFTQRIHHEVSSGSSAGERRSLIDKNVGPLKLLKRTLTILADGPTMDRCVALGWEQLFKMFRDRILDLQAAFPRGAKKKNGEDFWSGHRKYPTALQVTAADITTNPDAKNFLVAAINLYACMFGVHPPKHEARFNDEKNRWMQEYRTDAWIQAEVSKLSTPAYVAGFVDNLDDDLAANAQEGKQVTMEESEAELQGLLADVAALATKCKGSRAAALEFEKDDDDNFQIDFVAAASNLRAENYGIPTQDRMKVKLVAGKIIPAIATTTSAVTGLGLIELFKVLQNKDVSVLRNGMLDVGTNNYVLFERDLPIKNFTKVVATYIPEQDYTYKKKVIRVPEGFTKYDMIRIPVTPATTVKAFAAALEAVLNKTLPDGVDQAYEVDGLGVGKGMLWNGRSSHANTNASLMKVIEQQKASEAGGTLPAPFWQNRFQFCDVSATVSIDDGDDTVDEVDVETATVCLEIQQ
Put plainly: Leishmania donovani Ubiquitin Activating Enzyme (LdE1). It is filed as functional. The note with it: 30 µM.

In experiment [3] the target is AMP-activated protein kinase, AMPK (Homo sapiens) (UniProt P54646+O43741+P54619+Q9UGJ0+Q9Y478+Q13131+Q9UGI9). Put plainly: AMP-dependent Kinase enzyme assay. An in vitro enzyme assay that detects ADP turnover that is directly proportional to AMPK activity. This uses naive AMPK that is activated during the assay with MK-8722. It is filed as functional. The note with it: 30 µM.

For experiment [4], the target named is Sialic acid-binding Ig-like lectin 9 (Homo sapiens) (UniProt Q9Y336). Put plainly: Hs-Siglec9 ALPHAscreen SOP 20170721. The note with it: 10 µM.
Experiment [5] deals with Trypanosoma cruzi. Put plainly: Trypanosoma cruzi phosphomannomutase and mannose-1-phosphate guanylyltransferase assay. It is filed as functional. Conditions: 10 µM.
For experiment [6], the target named is T2, Arginase-2, mitochondrial (Homo sapiens) (UniProt P78540).
T2 sequence (whole entry): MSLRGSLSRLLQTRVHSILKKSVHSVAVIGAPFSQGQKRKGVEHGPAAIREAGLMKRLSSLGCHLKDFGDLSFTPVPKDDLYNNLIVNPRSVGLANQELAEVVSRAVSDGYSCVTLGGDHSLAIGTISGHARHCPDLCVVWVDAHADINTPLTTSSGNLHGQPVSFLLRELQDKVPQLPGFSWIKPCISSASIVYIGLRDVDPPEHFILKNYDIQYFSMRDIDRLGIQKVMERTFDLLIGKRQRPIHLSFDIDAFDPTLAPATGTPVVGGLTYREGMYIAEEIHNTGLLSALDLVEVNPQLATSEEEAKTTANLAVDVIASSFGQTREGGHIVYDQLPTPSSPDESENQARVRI
Put plainly: in vitro enzyme assay to detect the production of urea directly proportional to the activity of Arginase II. Also: in the data most compounds retested in dose-response had high values. It is filed as functional. Conditions: 33.3 µM.

In experiment [7] the target is T3, Proteasome subunit beta (Trypanosoma cruzi) (UniProt O96673).
T3 sequence (whole entry): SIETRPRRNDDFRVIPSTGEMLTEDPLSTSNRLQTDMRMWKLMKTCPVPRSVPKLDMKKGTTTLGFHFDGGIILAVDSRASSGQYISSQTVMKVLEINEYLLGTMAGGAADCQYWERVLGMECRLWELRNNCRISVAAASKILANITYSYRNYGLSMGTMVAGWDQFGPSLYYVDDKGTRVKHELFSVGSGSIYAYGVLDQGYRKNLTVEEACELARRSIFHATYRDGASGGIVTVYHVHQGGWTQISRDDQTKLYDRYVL
Put plainly: Trypanosoma cruzi proteasome chymotrypsin-like activity (TcProtChymo) assay. Also: in the data most compounds retested in dose-response had high values. The note with it: 9.37 µM. The class given is functional.

The species entered for experiment [8] is Homo sapiens. Put plainly: To identify inhibition of the IFN signalling (Jak-Stat) pathway via expression of an eGFP reporter gene under the control of an IFN-stimulated response element (ISRE) containing MxA promoter. The class given is functional. The note with it: 30 µM.
The target of experiment [9] is T4, Tyrosyl-tRNA synthetase, putative (Trypanosoma cruzi (strain CL Brener)) (UniProt Q4DSP6).
T4 sequence (whole entry): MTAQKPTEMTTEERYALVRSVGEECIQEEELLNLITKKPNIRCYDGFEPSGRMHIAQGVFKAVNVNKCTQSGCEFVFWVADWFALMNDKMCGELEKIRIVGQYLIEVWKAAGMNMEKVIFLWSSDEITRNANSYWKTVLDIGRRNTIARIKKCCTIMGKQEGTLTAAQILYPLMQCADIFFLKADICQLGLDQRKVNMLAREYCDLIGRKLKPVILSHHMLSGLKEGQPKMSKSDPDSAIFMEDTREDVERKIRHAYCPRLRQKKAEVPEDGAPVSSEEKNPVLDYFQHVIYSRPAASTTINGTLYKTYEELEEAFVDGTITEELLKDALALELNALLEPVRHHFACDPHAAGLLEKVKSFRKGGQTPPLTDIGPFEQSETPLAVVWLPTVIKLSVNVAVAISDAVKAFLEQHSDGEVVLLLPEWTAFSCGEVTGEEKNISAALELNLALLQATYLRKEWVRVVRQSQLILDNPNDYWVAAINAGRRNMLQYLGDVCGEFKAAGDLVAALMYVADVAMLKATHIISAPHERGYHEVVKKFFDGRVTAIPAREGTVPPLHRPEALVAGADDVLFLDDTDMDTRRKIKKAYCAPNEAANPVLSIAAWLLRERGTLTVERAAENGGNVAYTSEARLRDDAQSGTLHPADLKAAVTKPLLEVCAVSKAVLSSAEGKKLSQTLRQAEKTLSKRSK
Put plainly: Trypanosoma cruzi tyrosyl tRNA synthetase (TcYRS) _High Tyrosine SOP. Also: in the data most compounds retested in dose-response had high values. It is filed as functional. The note with it: 30 µM.

In experiment [10] the target is T4, Tyrosyl-tRNA synthetase, putative (Trypanosoma cruzi (strain CL Brener)). Put plainly: Trypanosoma cruzi tyrosyl tRNA synthetase (TcYRS) SOP. The class given is functional. Conditions: 30 µM.
Experiment [11] addresses Chromo domain-containing protein 1 (Saccharomyces cerevisiae (strain ATCC 204508 / S288c) (Baker's yeast)) (UniProt P32657). Put plainly: ScCHD-1 Enzyme Inhibition Assay. Also: in the data most compounds retested in dose-response had high values. The class given is functional. Conditions: 30 µM.

Protein translocase subunit SecA (Escherichia coli (strain K12)), sequence (P10408 whole entry): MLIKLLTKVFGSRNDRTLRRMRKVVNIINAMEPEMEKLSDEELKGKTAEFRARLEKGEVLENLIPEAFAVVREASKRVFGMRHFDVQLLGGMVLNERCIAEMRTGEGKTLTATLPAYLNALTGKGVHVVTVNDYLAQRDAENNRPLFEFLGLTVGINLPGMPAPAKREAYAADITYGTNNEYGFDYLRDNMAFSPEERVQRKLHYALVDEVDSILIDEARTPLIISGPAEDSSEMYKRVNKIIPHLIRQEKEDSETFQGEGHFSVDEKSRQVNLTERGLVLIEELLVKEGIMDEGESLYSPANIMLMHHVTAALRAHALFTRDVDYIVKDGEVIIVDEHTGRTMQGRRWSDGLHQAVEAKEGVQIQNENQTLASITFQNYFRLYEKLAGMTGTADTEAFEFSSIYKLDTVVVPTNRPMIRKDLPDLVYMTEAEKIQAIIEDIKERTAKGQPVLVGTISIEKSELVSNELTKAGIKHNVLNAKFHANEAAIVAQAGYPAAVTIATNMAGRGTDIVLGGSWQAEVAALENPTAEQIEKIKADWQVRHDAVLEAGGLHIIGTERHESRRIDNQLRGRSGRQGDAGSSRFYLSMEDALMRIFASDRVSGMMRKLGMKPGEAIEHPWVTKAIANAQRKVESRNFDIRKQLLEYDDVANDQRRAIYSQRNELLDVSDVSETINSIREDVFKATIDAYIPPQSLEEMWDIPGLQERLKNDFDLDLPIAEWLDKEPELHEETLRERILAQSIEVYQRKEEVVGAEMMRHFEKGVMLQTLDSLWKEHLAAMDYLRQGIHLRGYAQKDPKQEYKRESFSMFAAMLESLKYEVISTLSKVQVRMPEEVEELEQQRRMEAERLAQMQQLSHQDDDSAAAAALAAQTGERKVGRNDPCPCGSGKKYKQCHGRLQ
Chromo domain-containing protein 1 (Saccharomyces cerevisiae (strain ATCC 204508 / S288c) (Baker's yeast)), sequence (P32657 whole entry, the tested form may be a part): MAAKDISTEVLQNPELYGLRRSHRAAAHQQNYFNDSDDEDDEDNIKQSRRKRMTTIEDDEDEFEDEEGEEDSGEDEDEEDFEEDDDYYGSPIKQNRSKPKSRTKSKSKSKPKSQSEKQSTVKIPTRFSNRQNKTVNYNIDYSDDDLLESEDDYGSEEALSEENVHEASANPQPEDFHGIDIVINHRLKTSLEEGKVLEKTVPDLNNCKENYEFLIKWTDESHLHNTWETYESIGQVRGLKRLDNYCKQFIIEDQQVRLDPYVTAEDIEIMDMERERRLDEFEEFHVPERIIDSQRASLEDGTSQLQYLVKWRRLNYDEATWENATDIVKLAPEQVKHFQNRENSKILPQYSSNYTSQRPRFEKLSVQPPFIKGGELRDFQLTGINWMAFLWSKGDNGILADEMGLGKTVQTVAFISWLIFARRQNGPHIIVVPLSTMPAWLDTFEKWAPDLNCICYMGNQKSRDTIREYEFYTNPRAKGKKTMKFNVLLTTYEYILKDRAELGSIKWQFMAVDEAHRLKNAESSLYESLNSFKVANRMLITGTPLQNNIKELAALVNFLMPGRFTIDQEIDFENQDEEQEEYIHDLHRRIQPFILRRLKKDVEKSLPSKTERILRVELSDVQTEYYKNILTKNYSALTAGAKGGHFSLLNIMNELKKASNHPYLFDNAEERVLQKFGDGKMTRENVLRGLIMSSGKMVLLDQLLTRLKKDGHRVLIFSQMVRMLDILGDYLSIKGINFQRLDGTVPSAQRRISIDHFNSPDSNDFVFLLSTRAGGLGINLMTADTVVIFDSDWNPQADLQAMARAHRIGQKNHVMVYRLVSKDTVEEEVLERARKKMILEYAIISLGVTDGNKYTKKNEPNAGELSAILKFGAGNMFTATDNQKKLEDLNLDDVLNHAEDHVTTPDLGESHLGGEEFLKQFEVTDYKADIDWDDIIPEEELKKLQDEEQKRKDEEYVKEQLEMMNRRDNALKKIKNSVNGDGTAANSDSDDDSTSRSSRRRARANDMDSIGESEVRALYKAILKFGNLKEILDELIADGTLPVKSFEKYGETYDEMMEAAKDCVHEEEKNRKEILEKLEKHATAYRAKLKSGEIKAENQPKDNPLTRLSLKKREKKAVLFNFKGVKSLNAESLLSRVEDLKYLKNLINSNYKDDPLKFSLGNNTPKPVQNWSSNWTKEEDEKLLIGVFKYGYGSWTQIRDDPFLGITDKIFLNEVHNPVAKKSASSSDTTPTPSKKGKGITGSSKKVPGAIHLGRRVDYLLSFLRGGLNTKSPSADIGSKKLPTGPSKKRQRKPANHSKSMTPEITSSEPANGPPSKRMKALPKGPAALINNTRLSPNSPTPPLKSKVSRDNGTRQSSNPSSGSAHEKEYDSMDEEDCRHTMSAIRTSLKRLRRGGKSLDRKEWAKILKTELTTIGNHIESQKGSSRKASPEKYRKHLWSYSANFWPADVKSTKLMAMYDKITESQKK
Sialic acid-binding Ig-like lectin 9 (Homo sapiens), sequence (Q9Y336 whole entry): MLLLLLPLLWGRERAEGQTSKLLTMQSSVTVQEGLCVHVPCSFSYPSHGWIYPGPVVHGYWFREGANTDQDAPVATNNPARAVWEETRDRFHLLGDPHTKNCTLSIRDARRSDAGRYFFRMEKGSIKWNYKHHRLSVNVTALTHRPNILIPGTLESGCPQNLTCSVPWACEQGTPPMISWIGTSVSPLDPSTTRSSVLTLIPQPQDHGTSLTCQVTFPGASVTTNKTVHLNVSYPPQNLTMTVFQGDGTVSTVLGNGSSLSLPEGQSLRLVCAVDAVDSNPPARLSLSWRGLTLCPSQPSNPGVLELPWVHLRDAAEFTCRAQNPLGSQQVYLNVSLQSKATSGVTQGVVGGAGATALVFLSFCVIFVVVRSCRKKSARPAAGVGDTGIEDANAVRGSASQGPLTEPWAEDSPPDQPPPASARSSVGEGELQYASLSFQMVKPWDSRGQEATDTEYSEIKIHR

As for `CNC(=O)C1(CCCc2cccnc2)CCCCN1` (stereo unspecified), the Percent Effect in experiment [1] is -1.25%; in experiment [2], 23%; in experiment [3], 5.4%; in experiment [4], -8.22%; in experiment [5] it was 3.95%; in experiment [6], 0.696%. The Percent Effect in experiment [7] was 17.6%; in experiment [8] it was 19%; in experiment [9] it was 1.07%; in [10], 9.09%; in experiment [11], -15.7%.
`Cn1cc(CN2CCOC3(CCCN(C(=O)c4ccco4)C3)C2)cn1` (stereo unspecified): the Percent Effect in experiment [1] was -4.16%; in [2], 13%; in [3], -1.39%; in [4], 4.5%; in experiment [5], 8.95%; in experiment [6], -8.28%. The Percent Effect is 5.49% in experiment [7]; 1.45% in experiment [8]; 3.23% in experiment [9]; 8.64% in experiment [10]; -6.46% in [11].
As for `CCCC(C)C(=O)NCc1cn2cc(Br)ccc2n1` (stereo unspecified), the Percent Effect is -3.66% in [1]; -44.7% in [2]; 5.33% in experiment [3]; 4.19% in [4]; -0.876% in experiment [5]; -2.37% in experiment [6]. In addition, the Percent Effect in experiment [7] is 9.68%; in experiment [8], 4.86%; in experiment [9] it was 9.57%; in [10], 15.6%; in experiment [11] it was -2.1%.
Consider `Cc1ccc(C(=O)NC(C)CN2CCCC2=O)c(=O)[nH]1` (stereo unspecified), for which the Percent Effect was -6.8% in experiment [1]; 5.48% in experiment [2]; -5.61% in experiment [3]; 0.134% in experiment [4]; -2.94% in experiment [5]; 0.455% in [6]. The Percent Effect in experiment [7] is 12.8%; in experiment [8], 18.2%; in experiment [9], 1.07%; in experiment [10], 2.5%; in experiment [11], -0.198%.
Turning to `Cc1ccc(-c2nc(CN3CCOC(Cn4cccn4)C3)cs2)o1` (stereo unspecified), the Percent Effect was 0.91% in [1]; 2.7% in experiment [2]; -3.73% in [3]; 5.65% in experiment [4]; 7.14% in experiment [5]; 0.476% in experiment [6]. Besides, the Percent Effect in experiment [7] stood at 12.4%; in experiment [8], 4.23%; in experiment [9], 2.65%; in [10] it was 9.76%; in experiment [11], 0.401%.
As to `CCNC(=O)CCc1c(C)nc2cc(O)nn2c1C`, the Percent Effect in experiment [1] is -0.575%; in [2] it was 15.6%; in experiment [3], -428%; in experiment [4], 4.55%; in experiment [5], 5.43%; in [6], 4.63%. For the same molecule, the Percent Effect in experiment [7] is 16.9%; in experiment [8], 23.5%; in experiment [9] it was 2.91%; in [10] it was 12.2%; in experiment [11], -8.86%.
Take `CC(C)Nc1ccc2nc(C3CCN(C(C)C)CC3)nn2c1`: the Percent Effect in [1] was -0.345%; in [2] it was 8.11%; in experiment [3], -95.9%; in [4], -2.89%; in experiment [5], 3.91%; in [6] it was 26.2%. For the same molecule, the Percent Effect in experiment [7] is 8.54%; in experiment [8], 7.24%; in [9], 10.9%; in experiment [10], 8.54%; in experiment [11] it was -1.81%.
For the molecule `Cc1cc(NC(=O)CN2CCOC(Cn3cccn3)C2)n(C)n1` (stereo unspecified), the Percent Effect in experiment [1] is -5.44%; in experiment [2] it was 0%; in experiment [3] it was 5.74%; in experiment [4], -1.25%; in experiment [5] it was 1.27%; in experiment [6], -1.05%. Besides, the Percent Effect in experiment [7] is -1.86%; in experiment [8], 15.9%; in [9] it was 2.86%; in experiment [10] it was 9.41%; in experiment [11], -16.3%.
For `CCCC(Nc1c(C#N)c(=O)n(C)c(=O)n1C)c1ccc(F)cc1F` (stereo unspecified), the Percent Effect in [1] is -5.68%; in experiment [2], 10.1%; in experiment [3] it was 0.965%; in experiment [4], 11%; in experiment [5], 5.19%; in [6] it was 4.18%. The Percent Effect in experiment [7] was 0.573%; in experiment [8] it was 1.79%; in [9], 7.39%; in [10], 13.9%; in [11] it was -4.28%.
For the molecule `O=C(C1CC=CC1)N1C[C@@H]2[C@@H](C1)OCC(=O)N2Cc1cccnc1`, the Percent Effect was -2.28% in experiment [1]; -2.6% in [2]; 12.1% in [3]; 3.67% in [4]; 0.888% in experiment [5]; -3.23% in experiment [6]. In addition, the Percent Effect in experiment [7] is 0.87%; in experiment [8], 15%; in experiment [9] it was 2.12%; in experiment [10] it was 6.41%; in experiment [11], -4.72%.
As for `CN(C)C(=O)N1CCN(Cc2nnc(C(C)(C)C)o2)CC1`, the Percent Effect in experiment [1] was -0.665%; in [2], -5.41%; in experiment [3] it was 0.51%; in experiment [4], 3.54%; in experiment [5], 0%; in [6], 1.91%. Further, the Percent Effect in experiment [7] is 1.55%; in [8] it was -1.07%; in experiment [9], -1.59%; in experiment [10] it was 0%; in experiment [11], -0.0145%.
